Active and inactive are the calls of the source.
How the values were obtained:
[1] = biological target: Albumin (Bos taurus) (UniProt P02769); assay: bovine serum albumin binders on microarray, profiling panel, artefact control for SMM control protein annotation, biochemical, small-molecule microarray, Alexa647 label, 635/667 nm fluorescence (AID 1118); settings: BSA-A647 binding, fluorescence 635 nm, higher = more signal;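 note: score merges 667 nm emission intensity and signal-to-noise per printed compound spot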
Sequence of Albumin (Bos taurus) (P02769 whole entry, looked up): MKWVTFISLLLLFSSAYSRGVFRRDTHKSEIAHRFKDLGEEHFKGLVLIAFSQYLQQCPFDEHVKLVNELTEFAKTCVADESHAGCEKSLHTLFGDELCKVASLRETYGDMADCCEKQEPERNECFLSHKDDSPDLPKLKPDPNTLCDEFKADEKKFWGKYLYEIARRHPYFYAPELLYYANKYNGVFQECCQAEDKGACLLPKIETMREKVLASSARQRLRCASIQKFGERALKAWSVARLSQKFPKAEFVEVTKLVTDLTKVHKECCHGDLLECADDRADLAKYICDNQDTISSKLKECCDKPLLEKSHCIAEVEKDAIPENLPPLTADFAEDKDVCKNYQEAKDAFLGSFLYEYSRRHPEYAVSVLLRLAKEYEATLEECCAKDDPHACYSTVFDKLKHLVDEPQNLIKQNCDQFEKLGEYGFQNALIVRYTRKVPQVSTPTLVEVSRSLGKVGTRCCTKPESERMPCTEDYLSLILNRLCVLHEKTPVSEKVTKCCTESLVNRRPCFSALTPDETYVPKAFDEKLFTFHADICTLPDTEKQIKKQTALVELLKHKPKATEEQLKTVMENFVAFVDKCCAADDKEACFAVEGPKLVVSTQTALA

[2] = small-molecule microarray binders of probe aXIP, primary screen, biochemical, NeuroSMM set, 635/667 nm fluorescence (AID 1119); settings: higher = more signal, called active from +8 up or from −8 down;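 note: probe is the protein aXip251-270 applied at 1 µg/mL to compound-printed slides; binding of probe to printed compounds measured as 667 nm fluorescence plus signal to noise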
[3] = small-molecule binders of probe aNOTCH3, primary screen, biochemical, small-molecule microarray, 635/667 nm fluorescence (AID 1120); settings: higher = more signal;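 note: probe is a biotin-tagged antibody raised against NOTCH3 rather than NOTCH3 protein; score merges spot fluorescence near 667 nm with spot signal to noise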
[4] = small-molecule binders of probe aNOTCH2, primary screen, biochemical, small-molecule microarray, 635/667 nm fluorescence (AID 1121); settings: higher = more signal;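 note: score merges feature fluorescence read at 667 nm with its signal to noise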
[5] = biological target: Carbonic anhydrase 2 (Homo sapiens) (UniProt P00918); assay: CAII small-molecule binders, profiling panel, biochemical, small-molecule microarray, Alexa647-labelled CAII (AID 1122); settings: CAII-A647 binding fluorescence, higher = more signal
[6] = COS7 lysate on small-molecule microarray, probe aHis, 635 nm (AID 1123); settings: COS7 cell lysate, fluorescence, higher = more signal;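 note: z-score combines 667nm fluorescence intensity with signal-to-noise per printed compound spot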
[7] = compound binding in COS7 lysate, probe aLAP1, primary screen, cell lysate, small-molecule microarray (AID 1124); settings: probe aLAP1, fluorescence, higher = more signal;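 note: lysate comes from COS7 cells expressing LAP1 and is applied at 0.3 µg/mL; score merges spot fluorescence near 667 nm with signal-to-noise over triplicate slides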
[8] = tested on: Sam68 (KHDRBS1); assay: Sam68 small-molecule binders, primary screen, biochemical, small-molecule microarray, 635 nm fluorescence (AID 1125); settings: small-molecule microarray binding, higher = more signal;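 note: score merges 667 nm channel intensity with signal to noise over triplicate slides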
[9] = tested on: Chordin-like protein 2 (CHRDL2); assay: CHRDL2 small-molecule binders, primary screen, biochemical, small-molecule microarray, 635 nm fluorescence (AID 1126); settings: small-molecule microarray binding, fluorescence 635 nm; higher = more signal;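 note: printed compound slides probed with Chrdl2 protein at 4 µg/mL for 1 h at 4 C; score merges 667 nm emission intensity with signal to noise over three replicate slides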
[10] = biological target: Concanavalin-A (Canavalia ensiformis) (UniProt P02866); assay: ConA small-molecule binders, primary screen, artefact control for SMM control protein annotation, biochemical, small-molecule microarray, Alexa647 label, 635 nm (AID 1127); settings: ConA-A647 binding fluorescence, higher = more signal;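 note: z combines 667 nm emission intensity with signal-to-noise across three replicate slides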
Sequence of Concanavalin-A (Canavalia ensiformis) (P02866 whole entry, looked up): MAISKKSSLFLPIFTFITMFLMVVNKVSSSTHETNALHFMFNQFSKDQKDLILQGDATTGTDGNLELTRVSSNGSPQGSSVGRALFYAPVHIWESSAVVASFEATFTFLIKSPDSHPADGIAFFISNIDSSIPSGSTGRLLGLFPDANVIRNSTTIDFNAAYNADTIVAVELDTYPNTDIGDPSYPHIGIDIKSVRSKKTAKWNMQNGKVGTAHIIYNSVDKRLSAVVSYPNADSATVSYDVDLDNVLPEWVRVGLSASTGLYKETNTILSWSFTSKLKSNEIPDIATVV

[11] = anti-His antibody binders, primary screen, artefact control for SMM control protein annotation, biochemical, small-molecule microarray, 635 nm fluorescence (AID 1128); settings: anti-His Alexa647 antibody binding, higher = more signal;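 note: score merges feature fluorescence with signal-to-noise for each printed compound spot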
[12] = tested on: Human papillomavirus type 1a E7 protein (residues 1-88); assay: HPV1a E7 small-molecule binders, primary screen, biochemical, small-molecule microarray, residues 1-88, 635 nm (AID 1129); settings: small-molecule microarray binding, fluorescence 635 nm; higher = more signal
[13] = biological target: Focal adhesion kinase 1 (Homo sapiens) (UniProt Q05397); assay: small-molecule microarray binders of FAK, primary screen, biochemical, 635/667 nm fluorescence, BSA, DTT (AID 1130); settings: PTK2 binding, 635 nm fluorescence, higher = more signal;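 note: composite of spot emission at 667 nm and signal to noise over triplicate slides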
Sequence of Focal adhesion kinase 1 (Homo sapiens) (Q05397 whole entry, looked up): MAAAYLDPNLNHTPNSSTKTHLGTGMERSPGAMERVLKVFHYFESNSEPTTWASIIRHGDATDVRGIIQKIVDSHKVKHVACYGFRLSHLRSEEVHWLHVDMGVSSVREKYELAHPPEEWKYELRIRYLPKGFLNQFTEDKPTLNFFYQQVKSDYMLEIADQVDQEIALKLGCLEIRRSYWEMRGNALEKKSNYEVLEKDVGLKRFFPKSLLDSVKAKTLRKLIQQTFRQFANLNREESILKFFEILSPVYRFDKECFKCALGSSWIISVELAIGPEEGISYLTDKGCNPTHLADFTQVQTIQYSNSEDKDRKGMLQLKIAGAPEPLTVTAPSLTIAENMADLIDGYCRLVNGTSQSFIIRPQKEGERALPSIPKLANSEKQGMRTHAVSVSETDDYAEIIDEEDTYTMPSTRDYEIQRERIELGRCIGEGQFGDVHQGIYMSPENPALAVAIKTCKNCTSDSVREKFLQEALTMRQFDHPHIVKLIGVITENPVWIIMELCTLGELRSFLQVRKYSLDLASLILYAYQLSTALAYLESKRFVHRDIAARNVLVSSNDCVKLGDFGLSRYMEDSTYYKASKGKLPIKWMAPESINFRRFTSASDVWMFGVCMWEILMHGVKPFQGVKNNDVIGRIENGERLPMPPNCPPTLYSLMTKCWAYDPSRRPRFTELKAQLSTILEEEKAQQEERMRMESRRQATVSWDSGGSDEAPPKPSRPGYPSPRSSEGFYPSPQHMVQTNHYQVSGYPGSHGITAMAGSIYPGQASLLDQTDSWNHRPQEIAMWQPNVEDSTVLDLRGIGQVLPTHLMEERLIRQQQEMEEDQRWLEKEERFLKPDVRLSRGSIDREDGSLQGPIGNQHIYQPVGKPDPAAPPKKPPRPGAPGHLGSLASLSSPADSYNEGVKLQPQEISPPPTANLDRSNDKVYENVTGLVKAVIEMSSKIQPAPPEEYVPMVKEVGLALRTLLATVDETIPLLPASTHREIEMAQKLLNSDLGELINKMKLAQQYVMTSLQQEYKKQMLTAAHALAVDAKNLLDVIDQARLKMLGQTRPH

[14] = tested on: Fibrinogen (Alexa647-labelled); assay: fibrinogen binders on compound microarrays, profiling panel, artefact control for SMM control-protein annotation, biochemical, small-molecule microarray, 635/667 nm fluorescence (AID 1131); settings: fibrinogen-A647 binding fluorescence, higher = more signal;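 note: z-score merges 667 nm fluorescence with per-spot signal-to-noise over triplicate slides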
[15] = biological target: Follistatin (Homo sapiens) (UniProt P19883); assay: follistatin binders on small-molecule microarrays, primary screen, biochemical, small-molecule microarray, 635/667 nm fluorescence (AID 1132); settings: FST binding, 635 nm fluorescence, higher = more signal
Sequence of Follistatin (Homo sapiens) (P19883 whole entry, looked up): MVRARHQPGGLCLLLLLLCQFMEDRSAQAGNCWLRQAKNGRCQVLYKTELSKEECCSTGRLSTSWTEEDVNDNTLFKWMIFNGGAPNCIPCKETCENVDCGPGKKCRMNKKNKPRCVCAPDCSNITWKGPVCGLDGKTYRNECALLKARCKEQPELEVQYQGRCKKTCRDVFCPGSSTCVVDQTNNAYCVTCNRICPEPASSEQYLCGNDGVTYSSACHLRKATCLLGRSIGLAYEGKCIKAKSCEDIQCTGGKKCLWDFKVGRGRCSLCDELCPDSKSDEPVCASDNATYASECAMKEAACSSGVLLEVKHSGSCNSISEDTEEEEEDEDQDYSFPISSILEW

[16] = biological target: Fibroblast growth factor 2 (Homo sapiens) (UniProt P09038); assay: FGF2 binders on small-molecule microarrays, primary screen, biochemical, small-molecule microarray, 635/667 nm fluorescence (AID 1133); settings: small-molecule microarray binding, FGF2, fluorescence 635/667; higher = more signal
Sequence of Fibroblast growth factor 2 (Homo sapiens) (P09038 whole entry, looked up): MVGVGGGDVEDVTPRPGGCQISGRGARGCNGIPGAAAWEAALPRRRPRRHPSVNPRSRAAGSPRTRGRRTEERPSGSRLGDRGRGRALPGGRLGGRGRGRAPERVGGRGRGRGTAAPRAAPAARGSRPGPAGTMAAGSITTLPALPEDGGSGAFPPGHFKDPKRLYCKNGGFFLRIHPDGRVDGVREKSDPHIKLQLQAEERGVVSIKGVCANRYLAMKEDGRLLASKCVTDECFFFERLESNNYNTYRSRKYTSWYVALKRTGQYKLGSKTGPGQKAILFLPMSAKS

[17] = mitochondrial membrane potential change in A549 cells, profiling panel, cell-based, JC-1 fluorescence, basal, 24 h, 100 nL (AID 1138); settings: higher = more signal;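 note: A549 lung adenocarcinoma cells under basal conditions with no added stimulus; test concentration not given here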
[18] = tested on: Lefty1; assay: Lefty1 binders on small-molecule microarrays, primary screen, biochemical, small-molecule microarray, 635/667 nm fluorescence (AID 1139); settings: small-molecule microarray binding, fluorescence 635/667; higher = more signal
[19] = tested on: wheat germ agglutinin (Triticum aestivum), Alexa647-labelled; assay: wheat germ agglutinin binders on compound microarrays, profiling panel, artefact control for SMM control-protein annotation, biochemical, small-molecule microarray, 635/667 nm fluorescence (AID 1140); settings: WGA-A647 binding, 635 nm fluorescence, higher = more signal;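 note: score merges 667 nm feature emission with signal to noise over triplicate slides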
[20] = biological target: Luciferin 4-monooxygenase (Photinus pyralis) (UniProt P08659); assay: firefly luciferase enzyme inhibitors, primary screen, biochemical, luminescence, purified enzyme, 2006 set (AID 1141); settings: SteadyGlo luminescence, 30 min, higher = more signal, called active from +8 up or from −8 down;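 note: cell-free assay with purified firefly luciferase at 100 ng per well in PBS; test concentration not given here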
Sequence of Luciferin 4-monooxygenase (Photinus pyralis) (P08659 whole entry, looked up): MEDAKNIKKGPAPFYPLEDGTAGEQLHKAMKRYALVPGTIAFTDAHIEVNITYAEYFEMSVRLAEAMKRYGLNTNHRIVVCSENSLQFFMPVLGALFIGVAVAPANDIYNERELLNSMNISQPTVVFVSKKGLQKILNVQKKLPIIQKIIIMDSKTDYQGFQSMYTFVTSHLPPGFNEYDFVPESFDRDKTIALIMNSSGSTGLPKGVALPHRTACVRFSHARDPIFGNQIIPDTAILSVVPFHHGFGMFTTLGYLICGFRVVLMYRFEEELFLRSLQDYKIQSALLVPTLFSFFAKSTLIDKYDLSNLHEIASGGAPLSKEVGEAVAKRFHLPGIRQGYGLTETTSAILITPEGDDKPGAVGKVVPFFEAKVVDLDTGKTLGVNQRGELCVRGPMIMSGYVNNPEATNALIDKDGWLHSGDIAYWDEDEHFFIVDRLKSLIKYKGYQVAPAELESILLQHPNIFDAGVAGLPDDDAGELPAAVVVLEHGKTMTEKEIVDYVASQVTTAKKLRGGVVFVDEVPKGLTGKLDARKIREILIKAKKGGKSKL

Row | SMILES | composite z-score [1] | composite Z-score [2] | composite z-score [3] | composite z-score [4] | composite z-score [5] | composite z-score [6] | composite z-score [7] | composite z-score [8] | composite z-score [9] | composite z-score [10] | composite z-score [11] | composite z-score [12] | composite z-score [13] | composite z-score [14] | composite z-score [15] | composite z-score [16] | z-score [17] | composite z-score [18] | composite z-score [19] | z-score [20]
1 | CCOC(=O)C[C@H]1[C@H](OC(=O)Cc2ccc3c(c2)OCO3)[C@@H](NC(=O)c2ccc3ccccc3c2)c2cc(OCCCO)ccc2N1C(=O)c1ccc2ccccc2n1 | 0.661 | -0.102 (inactive) | 0.0349 | -0.0523 | 0.371 | 0.77 | 0.562 | 0.826 | -0.318 | 0.356 | 0.0303 | 0.731 | -0.339 | 0.774 | 0.197 | 0.334 | 2.55 | 0.37 | 1.06 | -1.25 (inactive)
2 | COCCCNC(=O)[C@@]1(Cc2ccccc2CN=[N+]=[N-])COC(c2ccc(OCCCO)cc2)=N1 | 0.922 | 0.536 (inactive) | 0.248 | 0.0261 | 0.673 | 2.83 | 0.413 | 1.3 | -2.16 | 1.13 | 2.69 | 1.21 | 0.759 | 0.479 | 0.186 | -0.742 | 1.79 | -0.713 | 1.03 | -1.59 (inactive)
3 | CCOC(=O)C[C@H]1[C@H](OC(=O)c2ccc(-c3ccccc3)cc2)[C@@H](NC(=O)C2CCCCC2)c2cc(OCCCO)ccc2N1C(=O)c1ccc2ccccc2n1 | 0.821 | -0.0871 (inactive) | 0.0179 | 0.0055 | -0.252 | 0.915 | 0.243 | 1.3 | -0.625 | 0.814 | 0.549 | 1.14 | 0.347 | 0.433 | 0.349 | -0.243 | 1.14 | 0.0309 | 0.388 | -0.784 (inactive)
4 | C=C(/C(=C/C[C@H](OC(=O)c1ccncc1)c1cccc(OCCO)c1)c1cc(C(=O)OC)ccc1OC)C(C)C | -0.768 | 0.415 (inactive) | -0.16 | -0.12 | 0.47 | 0.239 | 0.11 | 1.12 | -1.23 | 0.505 | -0.538 | 0.101 | 0.72 | -0.188 | -0.0075 | 0.266 | 2 | 0.411 | 0.844 | -0.979 (inactive)
5 | CCCNC(=O)[C@@H]1c2ccccc2C(=O)N(Cc2cc(C(F)(F)F)cc(C(F)(F)F)c2)[C@H]1c1ccc(CO)cc1 | -0.419 | -0.251 (inactive) | -0.0343 | -0.194 | 0.422 | 0.64 | 0.227 | 0.679 | -0.608 | 0.234 | 0.14 | 0.541 | 0.452 | 0.0967 | 0.652 | 0.213 | 0.904 | 0.0044 | 0.14 | -0.831 (inactive)
6 | Cc1ccc(S[C@]2(C(=O)NCC(C)C)CC(=O)N(C(C)C)[C@@H]2c2ccc(CO)cc2)cc1 | -0.283 | 0.0333 (inactive) | -0.255 | -0.163 | 0.747 | 0.301 | -0.311 | -0.749 | -0.589 | -0.522 | -1.15 | 0.259 | -0.267 | -1.48 | 0.259 | 0.206 | 0.69 | -0.477 | -1.76 | -0.204 (inactive)
7 | CC(C)C(CO)N1C(=O)[C@@H]2C3C(=O)OCCC/C=C\[C@H]3OC23C=CCN(C(C)C)C(=O)[C@@H]13 (stereo not given in full) | -1.36 | 1.77 (inactive) | -0.214 | -0.168 | 0.865 | 1.37 | 1.95 | 0.879 | -1.5 | -0.341 | -1.74 | -0.809 | 0.0086 | -0.935 | -1.05 | -0.993 | 0.743 | -0.278 | -1.14 | -0.774 (inactive)
8 | NC(=O)NCC#Cc1ccc2c(c1)[C@]1(C(=O)N2)[C@H](c2ccc(OCCO)cc2)N2[C@H](c3ccccc3)[C@H](c3ccccc3)OC(=O)[C@H]2[C@@H]1C(=O)Nc1nc2ccccc2s1 | -0.0355 | -0.883 (inactive) | -0.132 | -0.0629 | 0.0165 | 0.966 | 0.436 | -0.112 | 0.175 | 0.0806 | -0.609 | 0.123 | 0.0616 | 0.0886 | 0.923 | -0.292 | -2.17 | -0.609 | 0.244 | -2.15 (inactive)
9 | O=C(NO)[C@]1(Cc2ccccc2)N=C(c2ccc(OCCCO)cc2)O[C@@H]1c1ccccc1 | 0.847 | -0.876 (inactive) | -0.183 | -0.0909 | 0.678 | -0.359 | 0.0192 | -0.32 | -0.671 | -1.06 | -0.0837 | 0.0707 | -1 | 0.141 | -0.248 | -0.0928 | 2.09 | -0.458 | 0.162 | -2.34 (inactive)
10 | CCN(CC)c1ccc(N2CC=CC34O[C@@H]5C=CCOC(=O)[C@@H]5[C@H]3C(=O)N(C(C)CO)[C@@H]4C2=O)cc1 (stereo not given in full) | -1.28 | -0.237 (inactive) | -0.213 | -0.126 | 0.0808 | -0.67 | 0.0745 | -1.69 | -1.35 | -1.51 | -1.34 | -1.28 | -1.02 | -2.61 | -1.04 | -1.13 | 1.39 | -1.65 | -1.07 | -0.822 (inactive)

— PubChem BioAssay
